Reference: PubChem BioAssay
The source made the active and inactive calls.

Assay: optical density shifts of acrAB sulA E. coli – strain DRC41, OD650, 48 h, E. coli filamentation inducer project, primary screen (AID 1152);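 further: E. coli MC1000 strain DRC41 lacking acrAB efflux pump and sulA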
Settings: higher = more signal, called active from +8 up or from −8 down
For `O=C1[C@@H]2[C@@H](CC(COc3ccccc3)=C([C@H](O)CCc3ccccc3)[C@@H]2CO)C(=O)N1Cc1ccccc1`, the z-score was 0.17 (inactive).
For `COCCOC(=O)N1C(=O)[C@@]2(c3cc(C#CCC(C(=O)OC)C(=O)OC)ccc31)[C@H](C(N)=O)[C@H]1C(=O)O[C@H](c3ccccc3)[C@H](c3ccccc3)N1[C@@H]2c1ccc(O)cc1`, the z-score was -0.247 (inactive).
In the case of `CN(C)CCCNC(=O)[C@@]1(C)c2ccccc2C(=O)N(Cc2ccc(OC(F)(F)F)cc2)[C@H]1c1ccc(CO)cc1`, the z-score is reported as -0.796 (inactive).
In the case of `CCCC=C(CCC)[C@@H](NC(=O)OCC(C)C)c1ccc(C(=O)OC)cc1`, the z-score is reported as -0.531 (inactive).
For `COc1ccc(CCNC(=O)[C@@H]2c3ccccc3C(=O)N(Cc3ccccc3OC)[C@H]2c2ccc(CO)cc2)cc1`, the z-score was -0.499 (inactive).
In the case of `CCCC#C[Si](O[C@H](CC)c1cn(Cc2ccccc2)nn1)(C(C)C)C(C)C`, the z-score is reported as 0.991 (inactive).
For `[N-]=[N+]=NCc1ccccc1[C@@H]1OC(c2ccc(OCCCO)cc2)=N[C@]1(Cc1ccccc1N=[N+]=[N-])C(=O)O`, the z-score was 0.0786 (inactive).
With `CN(C)CCCNC(=O)[C@@H]1c2ccccc2C(=O)N(Cc2ccccc2C(F)(F)F)[C@H]1c1ccc(CO)cc1` the z-score was 1.77 (inactive).
With `C=CCNC(=O)[C@H]1[C@@H]2C(=O)O[C@@H](c3ccccc3)[C@@H](c3ccccc3)N2[C@@H](c2ccc(OCCO)cc2)[C@]12C(=O)Nc1ccccc12` the z-score was 0.738 (inactive).
For `O=C1O[C@@H](c2ccccc2)[C@@H](c2ccccc2)N2[C@@H](c3ccccc3OCCO)[C@]3(C(=O)Nc4ccc(C#CCCO)cc43)[C@@H](C(=O)NC[C@H](O)c3ccccc3)[C@H]12`, the z-score was 0.54 (inactive).
For `C[C@]1(C(=O)O)c2ccccc2C(=O)N(Cc2cc(F)cc(C(F)(F)F)c2)[C@H]1c1ccc(CO)cc1`, the z-score was -0.169 (inactive).

Assay: probe aLefty1 binding on compound microarray – biochemical, small-molecule microarray, 635/667 nm fluorescence, primary screen (AID 1153);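 further: score merges spot fluorescence with signal-to-noise ratio from the scanned slide images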
Settings: higher = more signal
With `[N-]=[N+]=Nc1ccccc1C[C@@]1(C(=O)NCC(O)CO)N=C(c2ccc(OCCCO)cc2)O[C@@H]1c1ccccc1` (stereo partly specified) the composite z-score was 0.102.
`C=C(CCCC)/C(=C/C[C@H](OC(=O)c1ccncc1)c1cccc(OCCO)c1)c1cnc2ccccc2c1` gave a composite z-score of 0.0429.
`COCCOC(=O)N1C(=O)[C@@]2(c3cc(C#Cc4ccc(OC)cc4)ccc31)[C@H](c1ccc(OCCO)cc1)N1[C@H](c3ccccc3)[C@H](c3ccccc3)OC(=O)[C@H]1[C@@H]2C(=O)NC[C@H](O)c1ccccc1` gave a composite z-score of 0.257.
In the case of `CCOC(=O)C1=CC[C@@H](c2ccc(OC)cc2)N(S(=O)(=O)c2ccc(C)cc2)[C@H]1c1ccc(C)cc1`, the composite z-score is reported as 0.578.
`COCCOC(=O)N1C(=O)[C@@]2(c3cc(C#CCCO)ccc31)[C@H](c1ccc(OCCO)cc1)N1[C@H](c3ccccc3)[C@H](c3ccccc3)OC(=O)[C@H]1[C@@H]2C(=O)N1CCCCCCC1` showed a composite z-score of 2.13.
`COC(=O)[C@@]1(Cc2ccc(F)cc2)[C@H]2c3cc(C(=O)N4CCCC4)n(Cc4cc(F)cc5c4OCOC5)c3C[C@H]2CN1C(=O)c1ccccc1` showed a composite z-score of 0.617.
With `C=C(CCCC)/C(=C/C[C@H](OC(=O)c1ccncc1)c1ccc(OCCO)cc1)c1cnc2ccccc2c1` the composite z-score was 0.127.
For `C=CCOC(=O)[C@@H]1[C@H]2C(=O)O[C@H](c3ccccc3)[C@H](c3ccccc3)N2[C@H](c2ccc(OCCOC(=O)[C@H]3C[C@H]4C(=O)N5CCC[C@H]5C(=O)N4[C@H]3c3cccc(OCCO)c3)cc2)[C@@]12C(=O)Nc1ccc(I)cc12`, the composite z-score was -0.101.
In the case of `COc1ccc([Si](C)(C)[C@H]2[C@H](CC(=O)N3Cc4ccccc4C[C@H]3CO)O[C@@]3(C(=O)N(C)c4c(Br)cc(C)cc43)[C@@H]2C)cc1`, the composite z-score is reported as 0.297.
`CCCC[C@H]1OB(O)C[C@H]2C1=C(COc1ccccc1)C[C@H]1C(=O)C=CC(=O)[C@H]12` showed a composite z-score of -0.134.
Compound `COCCOC(=O)N1C(=O)[C@@]2(c3cc(C#CCC(C(=O)OC)C(=O)OC)ccc31)[C@H](C(=O)Nc1nc3ccccc3s1)[C@H]1C(=O)O[C@H](c3ccccc3)[C@H](c3ccccc3)N1[C@@H]2c1ccc(O)cc1` has a composite z-score of 0.786.
`COC(=O)[C@@]1(Cc2ccc(OC)cc2)[C@H]2c3cc(C(=O)N4CCCC4)n(Cc4ccc(Cl)c(C(F)(F)F)c4)c3C[C@H]2CN1C(=O)c1ccccc1` showed a composite z-score of 1.19.
In the case of `Cc1ccc(F)cc1S(=O)(=O)N[C@H]1CCN(Cc2ccc(OC(C)C)cc2)C1`, the composite z-score is reported as -0.241.
`COCCOC(=O)N1C(=O)[C@@]2(c3cc(C#CCNC(N)=O)ccc31)[C@H](C(=O)Nc1nc3ccccc3s1)[C@H]1C(=O)O[C@H](c3ccccc3)[C@H](c3ccccc3)N1[C@@H]2c1ccccc1OCCO` gave a composite z-score of 0.646.
With `CCCCC(O)C1C=CC2C(=O)N(c3ccccc3)C(=O)C2N1Nc1ccc([N+](=O)[O-])cc1` (stereo unspecified) the composite z-score was 0.683.
With `CCCN1C(=O)[C@@]2(c3ccc([N+](=O)[O-])cc3)CC(=O)N(CC34CC5CC(CC(C5)C3)C4)[C@@H]2c2ccc(CO)cc21` the composite z-score was 0.334.
`O=C1C=C(c2ccccc2)C(=O)C2=C1CC([C@H]1Oc3ccccc3S(=O)(=O)N3CCC[C@@H]13)=CC2` gave a composite z-score of -0.101.
`O=C1[C@H]2C=C(I)[C@H](C[C@@H]2OCCCCCCO)[C@@]12CO2` gave a composite z-score of 0.0834.
For `N#Cc1ccc(-c2cccc(=O)o2)cc1`, the composite z-score was -0.0954.
Work on `N#Cc1ccc(NN2C(C(O)C3CC=CCC3)C=CC3C(=O)N(c4ccccc4)C(=O)C32)cc1` (stereo unspecified) yielded a composite z-score of 0.364.
Work on `COC(=O)C(CC#Cc1ccc2c(c1)[C@]1(C(=O)N2)[C@H](c2ccc(OCCO)cc2)N2[C@H](c3ccccc3)[C@H](c3ccccc3)OC(=O)[C@H]2[C@@H]1C(=O)N1CCCCCCC1)C(=O)OC` yielded a composite z-score of 2.67.
`COCCOC(=O)N1C(=O)[C@@]2(c3ccccc31)[C@H](c1ccc(O)cc1)N1[C@H](c3ccccc3)[C@H](c3ccccc3)OC(=O)[C@H]1[C@@H]2C(=O)N1CCCCCCC1` showed a composite z-score of 2.86.
Work on `COc1ccc(C(O)C2C=CC3C(=O)N(c4ccccc4)C(=O)C3N2Nc2ccc([N+](=O)[O-])cc2)c2ccccc12` (stereo unspecified) yielded a composite z-score of 0.364.
With `O=C1c2ccccc2[C@@]2(Cc3ccccc3N(Cc3ccccc3)C2=O)[C@H](c2ccc(CO)cc2)N1Cc1ccccc1Cl` the composite z-score was -0.0479.
`O=C1[C@@H]2[C@@H](CC(COc3ccccc3)=C([C@H](O)CCc3ccccc3)[C@@H]2CO)C(=O)N1Cc1ccccc1` showed a composite z-score of -0.0867.
For `COCCOC(=O)N1C(=O)[C@@]2(c3cc(C#CCC(C(=O)OC)C(=O)OC)ccc31)[C@H](C(N)=O)[C@H]1C(=O)O[C@H](c3ccccc3)[C@H](c3ccccc3)N1[C@@H]2c1ccc(O)cc1`, the composite z-score was 0.0406.
In the case of `CN(C)CCCNC(=O)[C@@]1(C)c2ccccc2C(=O)N(Cc2ccc(OC(F)(F)F)cc2)[C@H]1c1ccc(CO)cc1`, the composite z-score is reported as -0.104.
Compound `CCCC=C(CCC)[C@@H](NC(=O)OCC(C)C)c1ccc(C(=O)OC)cc1` has a composite z-score of 0.506.
`COc1ccc(CCNC(=O)[C@@H]2c3ccccc3C(=O)N(Cc3ccccc3OC)[C@H]2c2ccc(CO)cc2)cc1` gave a composite z-score of -0.0303.
Compound `CCCC#C[Si](O[C@H](CC)c1cn(Cc2ccccc2)nn1)(C(C)C)C(C)C` has a composite z-score of 0.687.
In the case of `[N-]=[N+]=NCc1ccccc1[C@@H]1OC(c2ccc(OCCCO)cc2)=N[C@]1(Cc1ccccc1N=[N+]=[N-])C(=O)O`, the composite z-score is reported as 0.865.
Compound `CN(C)CCCNC(=O)[C@@H]1c2ccccc2C(=O)N(Cc2ccccc2C(F)(F)F)[C@H]1c1ccc(CO)cc1` has a composite z-score of -0.103.
In the case of `C=CCNC(=O)[C@H]1[C@@H]2C(=O)O[C@@H](c3ccccc3)[C@@H](c3ccccc3)N2[C@@H](c2ccc(OCCO)cc2)[C@]12C(=O)Nc1ccccc12`, the composite z-score is reported as 1.21.
`O=C1O[C@@H](c2ccccc2)[C@@H](c2ccccc2)N2[C@@H](c3ccccc3OCCO)[C@]3(C(=O)Nc4ccc(C#CCCO)cc43)[C@@H](C(=O)NC[C@H](O)c3ccccc3)[C@H]12` showed a composite z-score of 1.63.
`C[C@]1(C(=O)O)c2ccccc2C(=O)N(Cc2cc(F)cc(C(F)(F)F)c2)[C@H]1c1ccc(CO)cc1` showed a composite z-score of -0.261.
